Laboratory results taken from PubChem BioAssay (Tox21).
Records with an inconclusive call do not appear. Activity calls are given as the source filed them. Unless noted, calls come from the whole dose curve.

What was measured:
[1] = Nuclear factor erythroid 2-related factor 2/antioxidant responsive element (Nrf2/ARE) small molecule agonists: qHTS cell viability counter screen in human keratinocytes (AID 1919968; active = well fitted curve in the direction sought with a large enough effect in the repeat runs; an effect the other way counts as inactive or inconclusive; note: nearly all actives have a fitted effect of over 55% in size; note: potency is the fitted concentration of half-maximal effect)
In short: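 After a 5 h attachment period, ARE-reporter keratinocytes were dosed with compounds in DMSO and then cultured 23 h at 37 C. Cell viability came from CellTiter-Fluor signal read after a further 1 h.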

[2] = Nuclear factor erythroid 2-related factor 2/antioxidant responsive element (Nrf2/ARE) small molecule agonists: luciferase reporter gene qHTS assay in human keratinocytes (AID 1919969); note: nearly all actives have a fitted effect of over 35% in size; note: potency is the fitted concentration of half-maximal effect
[3] = biological target: Gonadotropin-releasing hormone receptor (Homo sapiens) (UniProt P30968); test: Human gonadotropin-releasing hormone receptor (GnRHR) small molecule agonists, calcium flux assay in GnRHR-HEK293 cells (AID 1920063); note: nearly all actives have a fitted effect of over 35% in size
Sequence of Gonadotropin-releasing hormone receptor (Homo sapiens) (P30968 whole entry, looked up): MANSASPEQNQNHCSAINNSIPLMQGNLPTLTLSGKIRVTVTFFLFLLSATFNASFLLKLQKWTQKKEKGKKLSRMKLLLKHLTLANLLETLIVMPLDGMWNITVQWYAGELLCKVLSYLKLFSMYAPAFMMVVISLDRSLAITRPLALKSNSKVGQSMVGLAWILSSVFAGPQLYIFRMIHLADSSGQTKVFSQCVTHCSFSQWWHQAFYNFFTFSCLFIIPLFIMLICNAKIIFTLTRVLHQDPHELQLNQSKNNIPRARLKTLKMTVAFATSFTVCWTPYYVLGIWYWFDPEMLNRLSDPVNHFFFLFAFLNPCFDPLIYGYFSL
In short: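 We seeded human GnRHR-expressing HEK293 cells for 18 hours, loaded them with calcium dye for an hour at 37 C, added test compounds, and recorded fluorescence intensity kinetically for three minutes.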

[4] = biological target: KiSS-1 receptor (Homo sapiens) (UniProt Q969F8); test: Human kisspeptin (KISS1R) small molecule agonists, calcium flux assay in KISS1R-HEK293 cells (AID 1920064; active = well fitted curve in the direction sought with a large enough effect in the repeat runs; an effect the other way counts as inactive or inconclusive)
Sequence of KiSS-1 receptor (Homo sapiens) (Q969F8 whole entry, looked up): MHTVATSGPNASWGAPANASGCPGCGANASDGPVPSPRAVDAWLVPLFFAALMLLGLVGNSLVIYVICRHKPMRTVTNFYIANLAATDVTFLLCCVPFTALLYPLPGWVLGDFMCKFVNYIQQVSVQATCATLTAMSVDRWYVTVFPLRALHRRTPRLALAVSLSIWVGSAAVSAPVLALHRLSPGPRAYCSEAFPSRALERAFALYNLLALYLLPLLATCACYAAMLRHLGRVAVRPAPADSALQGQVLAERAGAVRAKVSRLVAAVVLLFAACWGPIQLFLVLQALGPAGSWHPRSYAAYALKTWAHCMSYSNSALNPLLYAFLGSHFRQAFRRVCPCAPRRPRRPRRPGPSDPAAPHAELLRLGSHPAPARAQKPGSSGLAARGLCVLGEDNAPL
In short: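 Kinetic calcium assay, 1 s sampling over 3 min at Ex/Em 480/540, in HEK293 cells engineered with human KISS1R; compounds delivered in DMSO after 1 h dye loading.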

[5] = G protein-coupled receptor (GPCR) small molecule agonists, calcium flux assay: HEK293 wild type cell line counter screen (AID 1920065)
In short: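 Calcium-sensitive dye, loaded 1 h at 37 C into cells cultured 18 h, reports compound-evoked calcium release as fluorescence (Ex/Em 480/540), measured over 3 min. Agonist mode; 15-point titrations, triplicate.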

[6] = p53 small molecule agonists, cell-based qHTS assay with human liver microsomes (AID 1963577);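 note: p53 response element beta-lactamase reporter cells with liver microsomes plus NADPH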
In short: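 16 h, 37 C exposure of p53RE-bla cells to compounds with human liver microsomes and NADPH (0.5 mg/mL final each); detection via LiveBLAzer mixture, 2 h dark at room temperature.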

[7] = p53 small molecule agonists, cell-based qHTS assay with rat liver microsomes (AID 1963578)
In short: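 With rat liver microsomes and NADPH present (0.5 mg/mL final each), p53RE-bla cells are treated with compound for 16 h at 37 C. LiveBLAzer detection mixture is then applied for 2 h at room temperature in the dark.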

[8] = p53 small molecule agonists, cell-based qHTS assay with human liver microsomes: qHTS cell viability counter screen (AID 1963579); note: nearly all actives have a fitted effect of over 45% in size; note: potency is the fitted concentration of half-maximal effect
In short: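 In this multiplexed counter screen, the reporter plates were subsequently treated with CellTiter-Glo so that cell viability, reflected by luminescence, could be recorded for p53RE-bla cells dosed 16 h with compounds under microsomal activation (HLM and NADPH).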

[9] = p53 small molecule agonists, cell-based qHTS assay with rat liver microsomes: qHTS cell viability counter screen (AID 1963580); note: nearly all actives have a fitted effect of over 45% in size; note: potency is the fitted concentration of half-maximal effect
In short: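 Viability is assessed in parallel with the p53 reporter read: HCT-116 p53RE-bla cells receive compounds plus rat microsomes and NADPH (0.5 mg/mL final apiece), incubate 16 h at 37 C, and then CellTiter-Glo luminescence is recorded.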

[10] = p53 small molecule agonists, cell-based qHTS assay: qHTS cell viability counter screen (AID 1963581); note: nearly all actives have a fitted effect of over 45% in size; note: potency is the fitted concentration of half-maximal effect
In short: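 Following 5 h attachment, HCT-116 p53RE-bla cells took up compound for 16 h at 37 C; the reporter was read with B/G FRET substrate (2 h RT), and viability then via CellTiter-Glo ATP luminescence.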

[11] = p53 small molecule agonists, cell-based qHTS assay (AID 1963582; active = well fitted activation curve with a large enough effect in the signal ratio in the repeat runs, not every such curve was filed as active; the % refers to the signal ratio)
In short: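 In this cell-based concentration-response screen, a p53 response element drives beta-lactamase; cells received DMSO-borne compounds after 5 h culture and were incubated a further 16 h before FRET substrate development.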

[12] = cAMP Responsive Elements (CRE) small molecule antagonists, cell-based qHTS assay (AID 1963591; active = well fitted inhibition curve with a large enough effect in the signal ratio in the repeat runs, not every such curve was filed as active; the % refers to the signal ratio)
In short: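 HEK293T cells carrying a CRE-driven beta-lactamase reporter receive compound and NKH477 (0.25 uM final) for 3 h. Fluorescence from LiveBLAzer B/G FRET substrate is read after 2 h at room temperature.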

[13] = biological target: Beta-2 adrenergic receptor (Homo sapiens) (UniProt P07550); test: Adrenergic beta2 receptor (ADRB2) small molecule antagonists, cell-based qHTS assay (AID 1963592); note: nearly all actives have a fitted effect of over 50% in size; note: potency is the fitted concentration of half-maximal effect; for activity change, negative = inhibition: series mostly up to about 92 µM
Sequence of Beta-2 adrenergic receptor (Homo sapiens) (P07550 whole entry, looked up): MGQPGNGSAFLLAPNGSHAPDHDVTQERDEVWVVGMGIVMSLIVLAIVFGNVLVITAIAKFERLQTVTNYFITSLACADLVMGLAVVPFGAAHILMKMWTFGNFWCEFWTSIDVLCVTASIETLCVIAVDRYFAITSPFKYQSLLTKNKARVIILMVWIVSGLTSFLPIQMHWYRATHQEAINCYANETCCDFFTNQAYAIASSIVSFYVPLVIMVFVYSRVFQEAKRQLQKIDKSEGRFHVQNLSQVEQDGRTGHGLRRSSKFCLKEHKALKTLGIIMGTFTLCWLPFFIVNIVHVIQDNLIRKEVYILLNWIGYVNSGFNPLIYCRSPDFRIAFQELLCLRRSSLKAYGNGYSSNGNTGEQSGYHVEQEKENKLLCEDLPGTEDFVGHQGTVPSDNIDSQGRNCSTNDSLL
In short: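 Cells (CHO, stable ADRB2 overexpression) incubated 18-20hr at 37C; compounds added from DMSO; agonist mix (1nM isoproterenol, 100uM IBMX, 25uM Ro-20-1724) added; 0.5hr RT; d2-cAMP and anti-cAMP-cryptate added; 1hr RT; 665/615 nm read.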

[14] = biological target: D(2) dopamine receptor (Homo sapiens) (UniProt P14416); test: Dopamine D2 receptor (DRD2) small molecule agonists, cell-based qHTS assay (AID 1963594); note: nearly all actives have a fitted effect of over 35% in size
Sequence of D(2) dopamine receptor (Homo sapiens) (P14416 whole entry, looked up): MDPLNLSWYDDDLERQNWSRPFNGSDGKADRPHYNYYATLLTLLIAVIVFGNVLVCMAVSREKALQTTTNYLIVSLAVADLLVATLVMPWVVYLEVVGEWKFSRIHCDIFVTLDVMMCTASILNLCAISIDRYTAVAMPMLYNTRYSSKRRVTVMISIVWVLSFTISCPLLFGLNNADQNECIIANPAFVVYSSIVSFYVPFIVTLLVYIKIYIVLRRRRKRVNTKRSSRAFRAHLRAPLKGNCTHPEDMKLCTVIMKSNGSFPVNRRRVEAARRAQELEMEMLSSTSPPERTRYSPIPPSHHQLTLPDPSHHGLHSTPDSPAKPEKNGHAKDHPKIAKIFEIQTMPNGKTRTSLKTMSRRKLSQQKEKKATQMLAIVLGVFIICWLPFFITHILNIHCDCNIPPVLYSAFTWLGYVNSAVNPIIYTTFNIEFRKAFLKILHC
In short: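 HEK293 cells stably expressing human DRD2, pre-treated with PDE inhibitor Ro20-1724 (0.1 mM final) and compound 10 min at room temperature, then stimulated with NKH477 (200nM […]) for 30 min. cAMP read by HTRF (665/620 nm).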

[15] = biological target: D(2) dopamine receptor (Homo sapiens) (UniProt P14416); test: Dopamine D2 receptor (DRD2) small molecule antagonists, cell-based qHTS assay (AID 1963595; active = well fitted inhibition curve with a large enough effect in the signal ratio in the repeat runs, with a control signal flat; the % refers to the signal ratio; note: potency is the fitted concentration of half-maximal effect)
In short: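 HTRF cAMP read-out at 665 and 620 nm emission (340 nm excitation). Antagonist mode: compounds were tested against 12 nM quinpirole in DRD2-HEK293 cells, with 200 nM NKH477 raising cAMP and 0.1 mM Ro20-1724 blocking its breakdown.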

[16] = biological target: 5-hydroxytryptamine receptor 2A (Homo sapiens) (UniProt P28223); test: 5-hydroxytryptamine receptor 2A (HTR2A) small molecule antagonists, cell-based qHTS assay (AID 1963586); note: nearly all actives have a fitted effect of over 45% in size
Sequence of 5-hydroxytryptamine receptor 2A (Homo sapiens) (P28223 whole entry, looked up): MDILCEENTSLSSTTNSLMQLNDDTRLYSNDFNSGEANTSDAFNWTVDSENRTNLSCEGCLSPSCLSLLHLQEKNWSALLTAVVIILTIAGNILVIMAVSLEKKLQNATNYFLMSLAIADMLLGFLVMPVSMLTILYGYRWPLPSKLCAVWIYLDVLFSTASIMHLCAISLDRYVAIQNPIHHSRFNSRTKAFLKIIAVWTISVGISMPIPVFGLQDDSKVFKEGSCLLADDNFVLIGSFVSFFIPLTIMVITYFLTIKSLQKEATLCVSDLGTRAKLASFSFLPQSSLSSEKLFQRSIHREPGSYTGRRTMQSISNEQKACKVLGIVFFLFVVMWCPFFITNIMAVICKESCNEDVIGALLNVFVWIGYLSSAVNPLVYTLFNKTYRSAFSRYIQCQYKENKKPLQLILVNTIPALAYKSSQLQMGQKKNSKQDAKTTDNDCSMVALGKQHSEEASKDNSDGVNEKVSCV
In short: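 Antagonist-mode intracellular calcium assay: DOI (4 nM) added after 5 min compound pre-incubation at room temperature to dye-loaded HTR2A-CHO cells. Fluorescence followed for 3 min, sampled every second.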

[17] = biological target: 5-hydroxytryptamine receptor 2A (Homo sapiens) (UniProt P28223); test: 5-hydroxytryptamine receptor 2A (HTR2A) small molecule agonists, cell-based qHTS assay (AID 1963587); note: nearly all actives have a fitted effect of over 30% in size
In short: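 CHO cells stably expressing human HTR2A, plated 18 h, loaded with calcium dye 1 h at 37 C. Agonist mode: compounds added and intracellular calcium fluorescence recorded kinetically for 2 min at 1 sec intervals.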

[18] = biological target: Muscarinic acetylcholine receptor M1 (Homo sapiens) (UniProt P11229); test: Cholinergic receptor muscarinic 1 (CHRM1) small molecule antagonists, cell-based qHTS assay (AID 1963588); note: nearly all actives have a fitted effect of over 40% in size
Sequence of Muscarinic acetylcholine receptor M1 (Homo sapiens) (P11229 whole entry, looked up): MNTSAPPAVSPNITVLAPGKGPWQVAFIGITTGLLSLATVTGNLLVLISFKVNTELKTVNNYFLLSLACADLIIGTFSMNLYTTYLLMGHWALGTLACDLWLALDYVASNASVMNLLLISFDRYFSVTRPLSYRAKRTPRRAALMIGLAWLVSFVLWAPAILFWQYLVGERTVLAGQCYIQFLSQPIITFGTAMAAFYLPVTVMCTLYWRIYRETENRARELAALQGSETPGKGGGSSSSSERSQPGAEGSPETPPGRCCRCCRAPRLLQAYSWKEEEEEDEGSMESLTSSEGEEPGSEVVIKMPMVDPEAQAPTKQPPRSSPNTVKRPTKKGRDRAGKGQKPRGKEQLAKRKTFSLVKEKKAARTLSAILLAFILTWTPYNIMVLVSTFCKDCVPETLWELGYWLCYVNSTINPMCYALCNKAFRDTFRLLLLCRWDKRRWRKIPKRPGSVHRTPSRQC
In short: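 CHRM1-CHO calcium-flux assay, antagonist mode. Cells were seeded 18 h, dye-loaded 1 h at 37 C and given compound for 5 min at RT, then acetylcholine was added at 50nM. FDSS fluorescence was read 3 min; 15 concentrations, three runs.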

[19] = biological target: Muscarinic acetylcholine receptor M1 (Homo sapiens) (UniProt P11229); test: Cholinergic receptor muscarinic 1 (CHRM1) small molecule agonists, cell-based qHTS assay (AID 1963589); note: nearly all actives have a fitted effect of over 35% in size
In short: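 Measures agonist-induced intracellular calcium rise. Stable human CHRM1 CHO line, 1 h dye load at 37 C, compounds from DMSO, kinetic fluorescence read.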

[20] = cAMP Responsive Elements (CRE) small molecule agonists, cell-based qHTS assay (AID 1963590)
In short: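 A CRE-responsive beta-lactamase reporter in HEK 293T cells was used. Treatment ran 3 h at 37 C; detection used LiveBLAzer B/G FRET substrate for 2 h at room temperature.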
% is set by controls: 0 for no effect and ±100 for the full control effect.

OC(CCCN1CCCCC1)(c1ccccc1)c1ccccc1
inactive: Potency [1] | Potency [2] | Potency [3] | outcome [4] | outcome [5] | Potency [6] | Potency [7] | Potency [8] | Potency [9] | Potency [10] | Potency [11] | Potency [12] | Potency [13] | Potency [14]
active: Potency [15] 5.96 µM

Nc1cc(Cl)c(O)c(Cl)c1
active: Potency [2] 54.5 µM
inactive: Potency [1] | Potency [3] | outcome [4] | outcome [5] | Potency [6] | Potency [7] | Potency [8] | Potency [9] | Potency [10] | Potency [16] | Potency [17] | Potency [18] | Potency [19]

Cc1cn[nH]c1
inactive: Potency [1] | Potency [2] | Potency [3] | outcome [4] | outcome [5] | Potency [6] | Potency [7] | Potency [8] | Potency [9] | Potency [10] | Potency [11] | Potency [20] | Potency [13] | Potency [14] | Potency [15]

Cc1ccc(C(=O)c2ccc(CC(=O)O)n2C)cc1
inactive: Potency [1] | Potency [2] | Potency [3] | outcome [4] | outcome [5] | Potency [6] | Potency [7] | Potency [8] | Potency [9] | Potency [10] | Potency [11] | Potency [12] | Potency [14] | Potency [15]

C[C@H](CCC(=O)O)[C@H]1CC[C@H]2[C@@H]3[C@H](O)C[C@@H]4C[C@H](O)CC[C@]4(C)[C@H]3C[C@H](O)[C@]12C
inactive: Potency [1] | Potency [2] | Potency [3] | outcome [4] | outcome [5] | Potency [6] | Potency [7] | Potency [8] | Potency [9] | Potency [10] | Potency [11] | Potency [20] | Potency [13] | Potency [14] | Potency [15]

COc1cc(N)c(Cl)cc1C(=O)NC1CCN(CCCOc2ccc(F)cc2)CC1OC (stereo not given)
active: Potency [13] 23.7 µM | Potency [15] 11.9 µM
inactive: Potency [1] | Potency [2] | Potency [3] | outcome [4] | outcome [5] | Potency [6] | Potency [7] | Potency [8] | Potency [9] | Potency [10] | Potency [11] | Potency [12]

NCCCNCCSP(=O)(O)O
inactive: activity change, negative = cytotoxicity [1] -4.44% [at 8.39 µM] | activity, positive = activation [2] -4.57% [at 8.39 µM] | activity change [3] -1.6% [at 5.22 µM, active compounds read high] | activation [4] -1.03% [at 6.97 µM] | activation [5] -0.178% [at 5.23 µM] | activation [6] 9.01% [at 5.99 µM] | activation [7] 0.418% [at 5.99 µM] | activity change, negative = cytotoxicity [8] -1.63% [at 5.99 µM] | activity change, negative = cytotoxicity [9] 7.5% [at 5.99 µM] | activity change, negative = cytotoxicity [10] 5.99% [at 5.99 µM] | activation [11] 1.38% [at 5.99 µM] | activity change, negative = inhibition [12] 10.3% [at 8.39 µM] | activity change, negative = inhibition [13] -7.99% [at 8.39 µM] | activation [14] -13.4% [at 8.39 µM] | activity change, negative = inhibition [15] 5.25% [at 8.38 µM]

CN1C(=O)OC(C)(C)C1=O
inactive: Potency [1] | Potency [2] | Potency [3] | outcome [4] | outcome [5] | Potency [6] | Potency [7] | Potency [8] | Potency [9] | Potency [10] | Potency [11] | Potency [20] | Potency [13] | Potency [14] | Potency [15]

CCCCOc1ccc(OCCCN2CCOCC2)cc1
inactive: Potency [1] | Potency [2] | Potency [3] | outcome [4] | outcome [5] | Potency [6] | Potency [7] | Potency [8] | Potency [9] | Potency [10] | Potency [11] | Potency [20] | Potency [13] | Potency [15]

O=C(O)Cc1ccc(-c2ccccc2)cc1
inactive: Potency [1] | Potency [2] | Potency [3] | outcome [4] | outcome [5] | Potency [6] | Potency [7] | Potency [8] | Potency [9] | Potency [10] | Potency [11] | Potency [13] | Potency [14] | Potency [15]

O=S1(=O)CC(Cl)(Cl)C(Cl)(Cl)C1
inactive: Potency [3] | outcome [4] | outcome [5] | Potency [6] | Potency [7] | Potency [16] | Potency [17] | Potency [18] | Potency [19]
active: Potency [1] 6.11 µM | Potency [2] 2.43 µM | Potency [8] 5.76 µM | Potency [9] 18.2 µM | Potency [10] 16.2 µM

CCCCN1CCCC[C@H]1C(=O)Nc1c(C)cccc1C
inactive: Potency [1] | Potency [2] | Potency [3] | outcome [4] | outcome [5] | Potency [6] | Potency [7] | Potency [8] | Potency [9] | Potency [10] | Potency [11] | Potency [13] | Potency [14] | Potency [15]

CCN1CCC[C@H]1CNC(=O)c1cc(S(N)(=O)=O)ccc1OC
inactive: Potency [1] | Potency [2] | Potency [3] | outcome [4] | outcome [5] | Potency [6] | Potency [7] | Potency [8] | Potency [9] | Potency [10] | Potency [11] | Potency [20] | Potency [13]

O=P(O)(O)C(O)(Cc1cccnc1)P(=O)(O)O
inactive: Potency [1] | Potency [2] | Potency [3] | outcome [4] | outcome [5] | Potency [6] | Potency [7] | Potency [8] | Potency [9] | Potency [10] | Potency [11] | Potency [12] | Potency [14] | Potency [15]
